Assay results from PubChem BioAssay (Tox21).
“And” between values parts separate entries of the source, which are not always exact repeats. Equal entries are not always repeated. Results filed as inconclusive are left out. Some compounds were tested as several samples or in several runs, with calls that do not always agree. The source made the active and inactive calls. Unless noted, calls follow the shape of the dose curve; as a rule, active = well fitted curve in the direction sought with a large enough effect in the repeat runs; inconclusive = weak or mixed curves; inactive = no such curve, though single readings can be large; an effect the other way counts as inactive or inconclusive.

Tests used:
[1] = qHTS assay to identify small molecule agonists of the hypoxia (HIF-1) signaling pathway - cell viability counter screen (AID 1224844; calls by dose curve; also: nearly all actives have a fitted effect of over 50% in size; also: potency is read from the fitted curve at half-maximal effect)
In short: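 ME-180 HRE-bla cells, 2,000/well, 0.5% dialyzed FBS; 5 hr settle, 17 hr compound at 37C/5% CO2; CCF4-AM reporter read first, then CellTiter-Glo luminescence after 30 min RT.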

[2] = qHTS assay to identify small molecule agonists of H2AX (AID 1224845; active = well fitted activation curve with a large enough effect in the signal ratio in the repeat runs, not every such curve was filed as active; the % refers to the signal ratio; also: potency is read from the fitted curve at half-maximal effect)
In short: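 Wild-type CHO-K1 cells, plated overnight, exposed 3hr at 37C to 15 concentrations (0.76% DMSO final). Lysed, then HTRF anti-pH2AX (S139) cryptate and anti-H2AX-d2 antibodies, 24 hr room temperature; 665/620 nm emission read.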

[3] = qHTS assay to identify small molecule agonists of H2AX - cell viability counter screen (AID 1224847; calls by dose curve; also: nearly all actives have a fitted effect of over 30% in size; also: potency is read from the fitted curve at half-maximal effect)
In short: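 Cells plated first: CHO-K1, 1000 per well in 10% FBS medium, incubated overnight at 37C. Then 15-point compound titration added (final DMSO 0.76%) for 3 hr. Finally CellTiter-Glo added and luminescence read.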

[4] = qHTS assay to identify small molecule antagonists of the estrogen related receptor (ERR) signaling pathway from Tox21 library (AID 1224848); also: nearly all actives have a fitted effect of over 50% in size; also: potency is read from the fitted curve at half-maximal effect
In short: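 Luminescent reporter read-out (ONE-Glo) from NTP's ERR cell line after 18 h treatment at 37 C with DMSO-dissolved Tox21 compounds; cells pre-plated 6 h beforehand at 2,000 per well.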

[5] = qHTS assay to identify small molecule agonists of the estrogen related receptor (ERR) signaling pathway from Tox21 library (AID 1224849; calls by dose curve; also: nearly all actives have a fitted effect of over 15% in size); conditions: ERR reporter cell line, ONE-Glo luciferase, 18 h
In short: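 ERR cells, 6 h pre-incubation 37 C/5% CO2; cpd in DMSO pinned; 18 h 37 C; ONE-Glo added, 30 min RT; luminescence read. Agonist mode, qHTS.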

[6] = qHTS RealTime-Glo MT Cell Viability Assay in HepG2 cells - 24 hour (AID 1224867); also: nearly all actives have a fitted effect of over 50% in size
In short: (§1)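 qHTS, HepG2, 600 cells/well, RealTime-Glo (NanoLuc + prosubstrate) added with cells; 5 h preincubation; DMSO compound addition; 37 C; luminescence at 0/8/16/24/32/40 h.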

[7] = qHTS RealTime-Glo MT Cell Viability Assay in HEK293 cells - 32 hour (AID 1224868); also: nearly all actives have a fitted effect of over 50% in size; also: potency is read from the fitted curve at half-maximal effect
In short: (§2)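 Assay medium contained NanoLuc luciferase plus cell-permeant prosubstrate, added with HEK293 cells at 600 cells/well. After 5 h at 37 C/5% CO2 compounds were added; plates stayed at 37 C for 40 h with serial luminescence reads.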

[8] = A CellTox Green Cytotoxicity Assay to monitor cytotoxicity in HEK293 cells - 0 hour (AID 1224869); also: nearly all actives have a fitted effect of over 50% in size
In short: (§3)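 Nonlytic real-time cytotoxicity: HEK293 + CellTox Green reagent plated, 5 h preincubation, pintool compound addition (23 nL in DMSO), 37 C for 40 h, fluorescence measured at successive time points.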

[9] = qHTS RealTime-Glo MT Cell Viability Assay in HepG2 cells - 40 hour (AID 1224870); also: nearly all actives have a fitted effect of over 50% in size
In short: (§4)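 HepG2 cells (600/well) mixed with RealTime-Glo MT reagent, settled 5 h at 37 C/5% CO2 before compound addition. Nonlytic NanoLuc luminescence from viable-cell prosubstrate reduction read repeatedly during 40 h treatment at 37 C.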

[10] = A CellTox Green Cytotoxicity Assay to monitor cytotoxicity in HEK293 cells - 40 hour (AID 1224871); also: nearly all actives have a fitted effect of over 45% in size; also: potency is read from the fitted curve at half-maximal effect
In short: as §3

[11] = qHTS RealTime-Glo MT Cell Viability Assay in HEK293 cells - 16 hour (AID 1224872); also: nearly all actives have a fitted effect of over 50% in size; also: potency is read from the fitted curve at half-maximal effect
In short: as §2

[12] = qHTS RealTime-Glo MT Cell Viability Assay in HepG2 cells - 8 hour (AID 1224873); also: nearly all actives have a fitted effect of over 55% in size
In short: as §4

[13] = qHTS RealTime-Glo MT Cell Viability Assay in HEK293 cells - 40 hour (AID 1224874); conditions: RealTime-Glo luminescence; max response: stronger effect = lower value; also: nearly all actives have a fitted effect of over 50% in size; also: potency is read from the fitted curve at half-maximal effect
In short: (§5)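 Cells were seeded together with NanoLuc luciferase and a prosubstrate that viable cells reduce to a luciferase substrate. After a 5 h incubation at 37 C/5% CO2, compounds were added and luminescence was measured repeatedly during 40 h of treatment.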

[14] = A CellTox Green Cytotoxicity Assay to monitor cytotoxicity in HepG2 cells - 16 hour (AID 1224876); also: nearly all actives have a fitted effect of over 45% in size; also: potency is read from the fitted curve at half-maximal effect
In short: (§6)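 Read-out is fluorescence of a cyanine dye excluded from live cells that stains DNA of dead HepG2 cells, with signal proportional to cytotoxicity. Plates were read at 0, 8, 16, 24, 32 and 40 h after compound addition.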

[15] = qHTS RealTime-Glo MT Cell Viability Assay in HepG2 cells - 32 hour (AID 1224877); also: nearly all actives have a fitted effect of over 55% in size
In short: as §1

[16] = A CellTox Green Cytotoxicity Assay to monitor cytotoxicity in HepG2 cells - 24 hour (AID 1224878); also: nearly all actives have a fitted effect of over 45% in size; also: potency is read from the fitted curve at half-maximal effect
In short: as §6

[17] = A CellTox Green Cytotoxicity Assay to monitor cytotoxicity in HepG2 cells - 40 hour (AID 1224879); also: nearly all actives have a fitted effect of over 40% in size
In short: as §6

[18] = qHTS RealTime-Glo MT Cell Viability Assay in HEK293 cells - 0 hour (AID 1224880); also: top concentration of the series differs between compounds; nearly all actives have a fitted effect of over 45% in size
In short: as §5

[19] = A CellTox Green Cytotoxicity Assay to monitor cytotoxicity in HEK293 cells - 24 hour (AID 1224875); also: nearly all actives have a fitted effect of over 45% in size; also: potency is read from the fitted curve at half-maximal effect
In short: as §3
% is scaled to controls: 0 for no effect and ±100 for the full control effect.

CCOC(=O)c1cncn1C(C)c1ccccc1 (stereo not drawn)
inactive: Potency [1] | Potency [2] | Potency [3] | Potency [4] | activity change, positive = activation ([5]; at 42.5 µM (top of the series)) -0.608% | Potency [6] | Potency [7] | Potency [8] | Potency [9] | Potency [10] | Potency [11] | Potency [12] | max response [13] 3.04% | Potency [14] | Potency [15] | Potency [16] | Potency [17] | outcome [18]

CN(C1CCCCC1)C1CCCCC1
inactive: Potency [1] | Potency [2] | Potency [3] | Potency [6] | Potency [7] | Potency [8] | Potency [9] | Potency [10] | Potency [11] | Potency [12] | max response [13] -2.03% | Potency [19] | Potency [14] | Potency [15] | Potency [16] | Potency [17] | outcome [18]

O=C(CCl)CCl
inactive: Potency [3] | Potency [6] | Potency [8] | Potency [9] | Potency [12] | Potency [19] | Potency [14] | Potency [15] | outcome [18]
active: Potency [1] 21.9 µM | Potency [2] 104 µM | Potency [7] 18 µM and 19.5 µM | Potency [10] 21.9 µM | Potency [13] 18 µM and 21.9 µM | Potency [16] 22.7 µM

CCC(C)(C)c1ccc(O)c(C(C)(C)CC)c1
active: Potency [1] 19.3 µM and 24.5 µM | Potency [2] 56 µM and 35.7 µM | Potency [3] 88.8 µM and 40.1 µM | Potency [10] 43.2 µM and 15.5 µM | Potency [11] 43.2 µM | Potency [13] 43.2 µM | Potency [19] 43.2 µM and 17.4 µM | Potency [14] 24.3 µM | Potency [16] 34.3 µM
60.4 µM (active) and inactive: Potency [4]
inactive: activity change, positive = activation ([5]; at 92.4 µM (top of the series)) -59% and -10.3% | Potency [8] | Potency [9] | max response [13] -21.8% | Potency [15] | outcome [18]

CC(C)(C)NCC(O)c1cc(Cl)c(N)c(C(F)(F)F)c1 (stereo not drawn)
inactive: Potency [1] | Potency [2] | Potency [3] | Potency [4] | activity change, positive = activation ([5]; at 42.5 µM (top of the series)) -0.267% | Potency [6] | Potency [7] | Potency [8] | Potency [9] | Potency [10] | Potency [11] | Potency [12] | max response [13] 3.67% | Potency [19] | Potency [14] | Potency [15] | Potency [16] | Potency [17] | outcome [18]

O=C(NCNC(=O)NC1C(=O)NC(=O)N1CO)NC1C(=O)NC(=O)N1CO (stereo not drawn)
inactive: Potency [1] | Potency [2] | Potency [3] | Potency [4] | activity change, positive = activation ([5]; at 92.4 µM (top of the series)) 3.53% | Potency [6] | Potency [7] | Potency [8] | Potency [9] | Potency [10] | Potency [11] | Potency [12] | max response [13] 4.4% | Potency [19] | Potency [14] | Potency [15] | Potency [16] | outcome [18]
